The text below walks through data of ChEMBL document CHEMBL3988442, “University of Dundee, Small-Polar-MMV Screening Library” (2021).

For some assays here: Results with a measured potency or affinity are listed apart.

Common to all, as to design: scale not given: direction of the effect not stated beside the values
Experiment [1] concerns the target Protein translocase subunit SecA (Escherichia coli (strain K12)) (UniProt P10408). Nature of the experiment: Assay to Identify E. coli SecA ATPase Inhibitors. In kind it is functional. As to conditions: 30 µM.
Experiment [2] deals with T1, Ubiquitin-activating enzyme e1, putative (Leishmania donovani (strain BPK282A1)) (UniProt E9BSI1).
T1 sequence (whole entry): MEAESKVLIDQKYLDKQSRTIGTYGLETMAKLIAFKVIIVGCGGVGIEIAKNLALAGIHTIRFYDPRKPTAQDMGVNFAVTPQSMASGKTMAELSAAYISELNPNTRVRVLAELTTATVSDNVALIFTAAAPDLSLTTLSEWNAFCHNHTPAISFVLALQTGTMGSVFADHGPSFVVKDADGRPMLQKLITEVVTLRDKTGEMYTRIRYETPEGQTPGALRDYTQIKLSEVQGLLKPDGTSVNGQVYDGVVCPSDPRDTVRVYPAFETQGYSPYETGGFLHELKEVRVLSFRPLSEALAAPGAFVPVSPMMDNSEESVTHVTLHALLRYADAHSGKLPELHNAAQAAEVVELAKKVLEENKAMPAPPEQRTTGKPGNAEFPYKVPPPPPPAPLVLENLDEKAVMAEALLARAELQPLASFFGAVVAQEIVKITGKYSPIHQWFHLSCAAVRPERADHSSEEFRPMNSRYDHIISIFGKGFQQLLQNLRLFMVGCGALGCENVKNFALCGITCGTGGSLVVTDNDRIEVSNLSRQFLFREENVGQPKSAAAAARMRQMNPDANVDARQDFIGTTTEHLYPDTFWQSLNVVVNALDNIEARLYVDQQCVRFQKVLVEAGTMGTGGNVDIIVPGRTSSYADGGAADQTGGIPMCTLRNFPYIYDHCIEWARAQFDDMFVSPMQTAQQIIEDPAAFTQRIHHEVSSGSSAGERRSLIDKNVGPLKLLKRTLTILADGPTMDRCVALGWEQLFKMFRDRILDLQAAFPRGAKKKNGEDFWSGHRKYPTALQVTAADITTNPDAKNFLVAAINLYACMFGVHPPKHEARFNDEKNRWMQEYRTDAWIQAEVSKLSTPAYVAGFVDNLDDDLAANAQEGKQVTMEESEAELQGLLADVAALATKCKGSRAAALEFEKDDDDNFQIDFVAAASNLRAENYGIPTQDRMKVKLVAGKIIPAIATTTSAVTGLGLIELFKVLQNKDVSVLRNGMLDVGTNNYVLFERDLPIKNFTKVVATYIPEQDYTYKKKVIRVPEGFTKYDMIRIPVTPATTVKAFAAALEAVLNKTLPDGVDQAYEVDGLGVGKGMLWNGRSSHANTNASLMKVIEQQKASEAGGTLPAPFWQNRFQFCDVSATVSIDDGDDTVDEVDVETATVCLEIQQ
The experiment is described as follows: Leishmania donovani Ubiquitin Activating Enzyme (LdE1). In kind it is functional. The conditions noted are these: 30 µM.

Experiment [3] deals with AMP-activated protein kinase, AMPK (Homo sapiens) (UniProt P54646+O43741+P54619+Q9UGJ0+Q9Y478+Q13131+Q9UGI9). The experiment is described as follows: AMP-dependent Kinase enzyme assay. An in vitro enzyme assay that detects ADP turnover that is directly proportional to AMPK activity. This uses naive AMPK that is activated during the assay with MK-8722. In kind it is functional. As to conditions: 30 µM.

The target of experiment [4] is Sialic acid-binding Ig-like lectin 9 (Homo sapiens) (UniProt Q9Y336). The experiment is described as follows: Hs-Siglec9 ALPHAscreen SOP 20170721. The conditions noted are these: 10 µM. In general terms: Bead proximity is the source of the signal in Alpha formats.
Sequence of Sialic acid-binding Ig-like lectin 9 (Homo sapiens) (Q9Y336 whole entry): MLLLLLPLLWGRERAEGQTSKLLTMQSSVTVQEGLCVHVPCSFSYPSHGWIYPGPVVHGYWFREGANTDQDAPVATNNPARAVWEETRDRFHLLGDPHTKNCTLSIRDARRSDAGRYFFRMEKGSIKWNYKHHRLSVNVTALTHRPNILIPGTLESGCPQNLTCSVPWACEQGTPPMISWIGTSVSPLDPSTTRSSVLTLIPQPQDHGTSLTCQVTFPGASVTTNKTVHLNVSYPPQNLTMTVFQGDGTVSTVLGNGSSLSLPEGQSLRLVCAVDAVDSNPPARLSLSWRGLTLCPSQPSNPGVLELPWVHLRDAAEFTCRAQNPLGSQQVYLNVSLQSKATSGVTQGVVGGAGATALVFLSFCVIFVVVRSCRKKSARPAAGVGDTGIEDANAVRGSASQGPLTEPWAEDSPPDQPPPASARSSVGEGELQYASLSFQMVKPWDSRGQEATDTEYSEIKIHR
A further experiment relates to Trypanosoma cruzi. The experiment is described as follows: Trypanosoma cruzi phosphomannomutase and mannose-1-phosphate guanylyltransferase assay. The class given is functional. The conditions noted are these: 10 µM.
In experiment [5] the target is T2, Arginase-2, mitochondrial (Homo sapiens) (UniProt P78540).
T2 sequence (whole entry): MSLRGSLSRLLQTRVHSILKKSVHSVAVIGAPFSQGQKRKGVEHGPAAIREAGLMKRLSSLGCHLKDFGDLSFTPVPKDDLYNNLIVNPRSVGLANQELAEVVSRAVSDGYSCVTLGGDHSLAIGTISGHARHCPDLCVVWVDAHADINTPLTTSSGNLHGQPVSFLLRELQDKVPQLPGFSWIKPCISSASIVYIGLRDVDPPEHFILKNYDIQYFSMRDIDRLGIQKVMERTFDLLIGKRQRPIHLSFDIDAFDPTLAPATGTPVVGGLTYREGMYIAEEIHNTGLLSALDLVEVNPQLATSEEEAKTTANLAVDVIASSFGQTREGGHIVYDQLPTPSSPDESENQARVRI
Nature of the experiment: in vitro enzyme assay to detect the production of urea directly proportional to the activity of Arginase II. Also: in the data most compounds retested in dose-response had high values. The conditions noted are these: 33.3 µM. The class given is functional.

In experiment [6] the target is T3, Proteasome subunit beta (Trypanosoma cruzi) (UniProt O96673).
T3 sequence (whole entry): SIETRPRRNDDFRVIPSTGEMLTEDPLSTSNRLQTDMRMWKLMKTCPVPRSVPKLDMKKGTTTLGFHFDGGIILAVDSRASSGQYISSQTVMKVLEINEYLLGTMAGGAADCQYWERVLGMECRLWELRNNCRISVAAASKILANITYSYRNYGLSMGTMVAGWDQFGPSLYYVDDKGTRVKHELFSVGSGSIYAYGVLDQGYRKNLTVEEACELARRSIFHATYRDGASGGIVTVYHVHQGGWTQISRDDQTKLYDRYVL
The experiment is described as follows: Trypanosoma cruzi proteasome chymotrypsin-like activity (TcProtChymo) assay. Also: in the data most compounds retested in dose-response had high values. As to conditions: 9.37 µM. The class given is functional.

Another experiment is filed under the species Homo sapiens. The experiment is described as follows: To identify inhibition of the IFN signalling (Jak-Stat) pathway via expression of an eGFP reporter gene under the control of an IFN-stimulated response element (ISRE) containing MxA promoter. In kind it is functional. As to conditions: 30 µM. (Reporter assays use an easily measured gene product as a stand-in for the process of interest.)

The target of experiment [7] is T4, Tyrosyl-tRNA synthetase, putative (Trypanosoma cruzi (strain CL Brener)) (UniProt Q4DSP6).
T4 sequence (whole entry): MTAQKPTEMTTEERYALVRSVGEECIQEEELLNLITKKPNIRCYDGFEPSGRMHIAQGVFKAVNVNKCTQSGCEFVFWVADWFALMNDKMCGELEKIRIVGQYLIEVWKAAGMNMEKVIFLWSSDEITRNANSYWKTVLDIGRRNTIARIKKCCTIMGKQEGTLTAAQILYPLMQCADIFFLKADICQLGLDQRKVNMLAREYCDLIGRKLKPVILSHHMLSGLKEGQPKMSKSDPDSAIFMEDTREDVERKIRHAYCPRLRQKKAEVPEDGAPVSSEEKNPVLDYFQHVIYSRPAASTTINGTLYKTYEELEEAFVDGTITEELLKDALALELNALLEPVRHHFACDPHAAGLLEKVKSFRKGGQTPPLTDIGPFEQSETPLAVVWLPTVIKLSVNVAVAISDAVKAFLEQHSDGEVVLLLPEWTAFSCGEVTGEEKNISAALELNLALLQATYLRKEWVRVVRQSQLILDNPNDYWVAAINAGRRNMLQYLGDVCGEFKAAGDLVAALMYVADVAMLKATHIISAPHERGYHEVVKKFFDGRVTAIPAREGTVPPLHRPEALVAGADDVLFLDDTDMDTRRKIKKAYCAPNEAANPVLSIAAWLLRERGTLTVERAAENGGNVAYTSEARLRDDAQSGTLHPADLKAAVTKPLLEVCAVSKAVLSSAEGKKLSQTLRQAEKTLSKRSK
Nature of the experiment: Trypanosoma cruzi tyrosyl tRNA synthetase (TcYRS) _High Tyrosine SOP. Also: in the data most compounds retested in dose-response had high values. In kind it is functional. As to conditions: 30 µM.

In experiment [8] the target is T4, Tyrosyl-tRNA synthetase, putative (Trypanosoma cruzi (strain CL Brener)). The experiment is described as follows: Trypanosoma cruzi tyrosyl tRNA synthetase (TcYRS) SOP. The class given is functional. As to conditions: 30 µM.
The target in experiment [9] is Chromo domain-containing protein 1 (Saccharomyces cerevisiae (strain ATCC 204508 / S288c) (Baker's yeast)) (UniProt P32657). Nature of the experiment: ScCHD-1 Enzyme Inhibition Assay. Also: in the data most compounds retested in dose-response had high values. The conditions noted are these: 30 µM. The class given is functional.
Sequence of Chromo domain-containing protein 1 (Saccharomyces cerevisiae (strain ATCC 204508 / S288c) (Baker's yeast)) (P32657 whole entry, the tested form may be a part): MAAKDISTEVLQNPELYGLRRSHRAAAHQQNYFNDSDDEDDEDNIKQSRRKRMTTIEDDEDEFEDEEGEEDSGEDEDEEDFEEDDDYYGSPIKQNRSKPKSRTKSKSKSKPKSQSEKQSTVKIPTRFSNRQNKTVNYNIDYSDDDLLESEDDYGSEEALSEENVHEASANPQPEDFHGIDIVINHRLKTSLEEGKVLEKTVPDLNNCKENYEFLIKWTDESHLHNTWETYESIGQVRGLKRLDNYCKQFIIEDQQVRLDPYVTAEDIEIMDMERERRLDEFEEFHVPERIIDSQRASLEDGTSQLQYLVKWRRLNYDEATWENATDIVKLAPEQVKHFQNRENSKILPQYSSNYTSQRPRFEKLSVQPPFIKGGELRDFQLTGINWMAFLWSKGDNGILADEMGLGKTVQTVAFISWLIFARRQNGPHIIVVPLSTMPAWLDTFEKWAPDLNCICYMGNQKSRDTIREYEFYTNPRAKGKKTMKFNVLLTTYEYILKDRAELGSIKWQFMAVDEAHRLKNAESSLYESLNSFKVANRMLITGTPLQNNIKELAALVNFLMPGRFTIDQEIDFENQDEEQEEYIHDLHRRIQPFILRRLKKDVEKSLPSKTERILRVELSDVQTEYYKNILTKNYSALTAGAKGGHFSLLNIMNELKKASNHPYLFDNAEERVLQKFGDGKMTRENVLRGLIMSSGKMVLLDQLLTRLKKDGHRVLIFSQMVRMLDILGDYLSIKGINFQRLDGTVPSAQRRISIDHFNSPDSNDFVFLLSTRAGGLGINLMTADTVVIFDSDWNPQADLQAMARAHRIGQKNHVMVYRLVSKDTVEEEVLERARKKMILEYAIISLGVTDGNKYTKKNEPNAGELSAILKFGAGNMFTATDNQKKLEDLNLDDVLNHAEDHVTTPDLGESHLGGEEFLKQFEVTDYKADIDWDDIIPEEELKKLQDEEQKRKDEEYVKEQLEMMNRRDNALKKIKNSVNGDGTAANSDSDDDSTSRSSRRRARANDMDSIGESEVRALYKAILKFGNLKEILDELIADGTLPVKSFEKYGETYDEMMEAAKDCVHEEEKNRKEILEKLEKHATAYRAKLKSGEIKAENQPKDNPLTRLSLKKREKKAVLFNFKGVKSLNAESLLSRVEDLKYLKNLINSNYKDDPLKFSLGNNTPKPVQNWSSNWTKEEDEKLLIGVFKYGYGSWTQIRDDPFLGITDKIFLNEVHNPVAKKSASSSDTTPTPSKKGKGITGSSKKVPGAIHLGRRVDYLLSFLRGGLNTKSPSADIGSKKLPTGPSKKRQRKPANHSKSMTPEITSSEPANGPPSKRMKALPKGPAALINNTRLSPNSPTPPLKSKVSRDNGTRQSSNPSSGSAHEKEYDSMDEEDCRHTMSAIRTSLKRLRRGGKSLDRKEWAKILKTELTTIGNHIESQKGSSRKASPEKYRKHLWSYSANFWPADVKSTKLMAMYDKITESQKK

Sequence of Protein translocase subunit SecA (Escherichia coli (strain K12)) (P10408 whole entry): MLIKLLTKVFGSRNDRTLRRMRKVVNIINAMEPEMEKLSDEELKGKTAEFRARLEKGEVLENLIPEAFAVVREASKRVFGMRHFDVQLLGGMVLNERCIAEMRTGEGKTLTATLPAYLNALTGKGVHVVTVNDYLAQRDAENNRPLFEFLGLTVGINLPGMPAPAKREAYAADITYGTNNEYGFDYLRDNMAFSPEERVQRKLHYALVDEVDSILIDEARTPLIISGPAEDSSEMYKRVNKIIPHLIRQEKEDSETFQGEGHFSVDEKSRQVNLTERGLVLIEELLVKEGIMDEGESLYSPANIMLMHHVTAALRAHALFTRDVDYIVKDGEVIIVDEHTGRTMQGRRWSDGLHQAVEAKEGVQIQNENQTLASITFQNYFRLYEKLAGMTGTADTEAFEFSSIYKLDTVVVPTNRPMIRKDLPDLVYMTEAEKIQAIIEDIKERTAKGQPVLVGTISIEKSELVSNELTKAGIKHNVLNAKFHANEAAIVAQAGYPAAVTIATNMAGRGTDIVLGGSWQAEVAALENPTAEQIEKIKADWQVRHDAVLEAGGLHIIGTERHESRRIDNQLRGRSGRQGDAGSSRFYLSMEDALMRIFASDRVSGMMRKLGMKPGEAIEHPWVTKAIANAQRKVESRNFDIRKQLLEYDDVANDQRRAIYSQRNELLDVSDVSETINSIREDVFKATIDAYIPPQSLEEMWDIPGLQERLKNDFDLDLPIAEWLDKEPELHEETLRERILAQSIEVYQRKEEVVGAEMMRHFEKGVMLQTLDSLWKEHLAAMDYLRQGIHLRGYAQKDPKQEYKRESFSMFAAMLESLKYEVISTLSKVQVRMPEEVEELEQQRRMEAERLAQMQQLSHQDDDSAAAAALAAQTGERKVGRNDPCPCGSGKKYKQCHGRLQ

As for `CCc1c(C(=O)N2CCN(CC(N)=O)CC2)cnn1C(C)(C)C`, the Percent Effect is -6.88% in experiment [1]; 13.2% in experiment [2]; -1.82% in experiment [3]; 18.1% in experiment [4]; 5.32% in the experiment with Trypanosoma cruzi; 3.6% in [5]. The Percent Effect in experiment [6] is 11.9%; in the experiment filed under Homo sapiens it was -6.74%; in experiment [7], 4.43%; in experiment [8], 11.1%; in experiment [9], -7.68%.

For the compound `CCc1csc(C2CCCN(C(=O)c3c[nH]c(C)n3)C2)n1` (stereo not given), the Percent Effect is -1.65% in experiment [1]; 7.79% in [2]; -3.3% in experiment [3]; 1.9% in [4]; 6.18% in the experiment with Trypanosoma cruzi; -1.78% in [5]. Further, the Percent Effect in experiment [6] was -3.88%; in the experiment listed under Homo sapiens it was -6.54%; in experiment [7] it was 2.91%; in [8], 12.2%; in experiment [9] it was -6.32%.

For the compound `CC(NC(=O)NCCCN(C)S(C)(=O)=O)c1cccc(Cl)c1` (stereo not given), the Percent Effect in [1] is 1.78%; in experiment [2] it was 6.33%; in experiment [3] it was 0.875%; in [4], -4.21%; in the experiment with Trypanosoma cruzi, -2.97%; in experiment [5], 0.215%. Besides, the Percent Effect is 11.8% in experiment [6]; 13.8% in the experiment listed under Homo sapiens; 9.38% in [7]; 7.59% in experiment [8]; 0.197% in experiment [9].

With `COc1nc2c(cc1C(=O)N1C[C@H](N)C[C@H]1C(=O)NC(C)C)CCC2`, the Percent Effect was -3.3% in experiment [1]; 18.1% in [2]; -10.6% in experiment [3]; 9.06% in [4]; 6.51% in the experiment on Trypanosoma cruzi; 8.83% in experiment [5]. For the same compound, the Percent Effect in experiment [6] was 16.3%; in the experiment filed under Homo sapiens, 9.52%; in experiment [7], 6.32%; in experiment [8], 15.4%; in experiment [9] it was -4.1%.

As to `O=C(CCCc1cn[nH]c1)N1C[C@@H](CN2CCOCC2)[C@@H](CO)C1`, the Percent Effect was -5.38% in experiment [1]; -5.48% in [2]; 0.507% in experiment [3]; -3.16% in experiment [4]; -2.74% in the experiment on Trypanosoma cruzi; -2.27% in [5]. The Percent Effect in experiment [6] is 4.08%; in the experiment listed under Homo sapiens, 5.26%; in experiment [7], 0%; in experiment [8], -5%; in experiment [9] it was -2.89%.

Regarding `CN(Cc1nnc(C2CC2)n1C)C1CCN(Cc2ccccc2F)C1` (stereo not given), the Percent Effect is -3.03% in experiment [1]; -5.48% in [2]; -2.94% in [3]; 2.42% in experiment [4]; 2.18% with Trypanosoma cruzi; -3.19% in [5]. Further, the Percent Effect is 10.4% in [6]; -27.4% in the experiment filed under Homo sapiens; 0% in [7]; 8.64% in [8]; -4.72% in experiment [9].

With `O=C1CCC2(CCN(Cc3cc(F)cc(F)c3)CC2)CN1CCO`, the Percent Effect in experiment [1] was -6.11%; in experiment [2] it was 4.17%; in experiment [3] it was -0.613%; in experiment [4], 0.944%; in the experiment with Trypanosoma cruzi, 1.85%; in experiment [5], -24.7%. For the same compound, the Percent Effect in experiment [6] is 9.12%; in the experiment filed under Homo sapiens, -8.34%; in experiment [7], 3.16%; in experiment [8], 10.3%; in experiment [9], -0.52%.

In the case of `Cn1ncc2c(NCCC34CCCN3CCC4)nc(C3CCCC3)nc21`, the Percent Effect in experiment [1] is -5.81%; in experiment [2] it was 5.48%; in experiment [3], 0.214%; in [4], 3.33%; with Trypanosoma cruzi it was 0.979%; in [5], 4.09%. Also, the Percent Effect in experiment [6] is 5.68%; in the experiment listed under Homo sapiens it was -18.5%; in [7], 6.45%; in experiment [8] it was 12.5%; in [9], -5.71%.

Regarding `CNc1oc(-c2cc(S(=O)(=O)N3CCCCCC3)c(C)o2)nc1C#N`, the Percent Effect in [1] is -5.54%; in experiment [2] it was -9.33%; in experiment [3] it was 2.78%; in [4], 2.42%; with Trypanosoma cruzi it was 5.5%; in [5], -3.35%. Besides, the Percent Effect is 11.3% in [6]; 8.06% in the experiment filed under Homo sapiens; 1.06% in experiment [7]; 10.3% in experiment [8]; -7.07% in experiment [9].

For `Cc1ccc(NS(=O)(=O)CC2=NC(=O)n3cccc3C2=O)cc1`, the Percent Effect in experiment [1] was -4.7%; in experiment [2], -4%; in experiment [3], -2.73%; in [4] it was 6.4%; in the experiment with Trypanosoma cruzi it was 1.97%; in experiment [5], -3.7%. In addition, the Percent Effect in [6] is 3.7%; in the experiment filed under Homo sapiens, -2.44%; in experiment [7], -10.6%; in experiment [8], -17.9%; in experiment [9] it was -2.6%.
